Data: PubChem BioAssay (EPA / NIEHS)
Activity calls are given as the source filed them. Rule for the calls: active = hit-call score of the fitted dose curve at least 0.9, where 1 is the maximum; inactive = score below 0.9.

Key:
Conditions in all cases: mRNA level, 48 h; actives raise or lower the signal
[1] = read-out: succinate dehydrogenase complex iron sulfur subunit B (SDHB), SDHB (gene 6390); assay: LTEA_HepaRG_SDHB: Life Technologies and Expression Analysis (LTEA) Assay for succinate dehydrogenase complex iron sulfur subunit B (SDHB) using HepaRG (AID 2283528)
How it was run: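 Readout is SDHB transcript level by qRT-PCR, normalised to three housekeeping genes and fitted bidirectionally against 0.5% DMSO vehicle. Human HepaRG cells were treated for 48 h at up to 100 uM.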

[2] = read-out: Signal transducer and activator of transcription 3 (Homo sapiens) (UniProt P40763); assay: LTEA_HepaRG_STAT3: Life Technologies and Expression Analysis (LTEA) Assay for Signal transducer and activator of transcription (STAT3) using HepaRG (AID 2283529)
How it was run: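 In this transcriptional endpoint, HepaRG cultures receive test chemicals at up to 100 uM for 48 h, tested in duplicate. STAT3 mRNA is normalized to ACTB, GAPDH and POLR2A.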

[3] = read-out: solute carrier (SLCO1B1), SLCO1B1 (gene 10599); assay: LTEA_HepaRG_SLCO1B1: Life Technologies and Expression Analysis (LTEA) Assay for solute carrier (SLCO1B1) using HepaRG (AID 2283530)
How it was run: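 SLCO1B1 transcript levels were quantified by TaqMan qRT-PCR using three housekeeping genes for normalization. This followed 48 h chemical exposure (100 uM top, half-log, 8 points, 0.5% DMSO) of HepaRG liver cells, with gain or loss fitted relative to DMSO.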

[4] = read-out: sulfotransferase 2A1 (SULT2A1), SULT2A1 (gene 6822); assay: LTEA_HepaRG_SULT2A1: Life Technologies and Expression Analysis (LTEA) Assay for sulfotransferase 2A1 (SULT2A1) using HepaRG (AID 2283531)
How it was run: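 Expression change of SULT2A1, by qRT-PCR with three housekeeping-gene normalization, was scored bidirectionally versus DMSO. Cells: differentiated HepaRG, dosed in duplicate for 48 h across 8 points, highest 100 µM, half-log dilution, 0.5% DMSO.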

[5] = read-out: Transforming Growth Factor (TGFA), TGFA (gene 7039); assay: LTEA_HepaRG_TGFA: Life Technologies and Expression Analysis (LTEA) Assay for Transforming Growth Factor (TGFA) using HepaRG (AID 2283532)
How it was run: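 Gene expression of TGFA was quantified by qRT-PCR after human HepaRG cells were treated for 48 h with test chemicals (eight concentrations, highest 100 uM, 0.5% DMSO). Activity in either direction was fitted relative to DMSO.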

TIMP1, TIMP1 (gene 7076) = assay: LTEA_HepaRG_TIMP1: Life Technologies and Expression Analysis (LTEA) Assay for TIMP1 using HepaRG (AID 2283534)
How it was run: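 Bidirectional change in TIMP1 transcript versus 0.5% DMSO, measured by TaqMan qRT-PCR with three housekeeping genes for normalization. HepaRG human liver cells dosed 48 h in duplicate, top concentration 100 uM with half-log dilutions.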

[6] = read-out: Tumor necrosis factor receptor 1 (TNFRSF1A), TNFRSF1A (gene 7132); assay: LTEA_HepaRG_TNFRSF1A: Life Technologies and Expression Analysis (LTEA) Assay for Tumor necrosis factor receptor 1 (TNFRSF1A) using HepaRG (AID 2283535)
How it was run: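 mRNA measured by qRT-PCR (TaqMan, Fluidigm arrays) against ACTB/GAPDH/POLR2A housekeepers after 48 h chemical exposure of HepaRG cells. Top concentration 100 uM, half-log 8-point series, duplicates; vehicle 0.5% DMSO, both fit directions.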

[7] = read-out: Thyroid Hormone Responsive (THRSP), THRSP (gene 7069); assay: LTEA_HepaRG_THRSP: Life Technologies and Expression Analysis (LTEA) Assay for Thyroid Hormone Responsive (THRSP) using HepaRG (AID 2283536)
How it was run: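 Cell model: human HepaRG, approx. 100,000 cells/well, 0.5% DMSO vehicle. Exposure lasts 48 h; phenobarbital 1 mM serves as induction positive control. Gene expression is measured by qRT-PCR against three endogenous control genes.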

[8] = read-out: Cellular tumor antigen p53 (Homo sapiens) (UniProt P04637); assay: LTEA_HepaRG_TP53: Life Technologies and Expression Analysis (LTEA) Assay for Tumor Protein P53 (TP53) using HepaRG (AID 2283537)
How it was run: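 Read-out is TP53 transcript level by microfluidic qRT-PCR, normalised to three housekeeping genes and fitted bidirectionally against DMSO. Human HepaRG cells received compounds for 48 h, highest concentration 100 uM.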

[9] = read-out: Transforming Growth Factor (TGFB1), TGFB1 (gene 7040); assay: LTEA_HepaRG_TGFB1: Life Technologies and Expression Analysis (LTEA) Assay for Transforming Growth Factor (TGFB1) Transporter using HepaRG (AID 2283533)
How it was run: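 TGFB1 transcript measured by qRT-PCR with normalisation to three housekeeping genes (ACTB, GAPDH, POLR2A); human HepaRG line treated in duplicate for 48 hr with an 8-point series topping at 100 uM, 0.5% DMSO vehicle, bidirectionally fitted.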

Measured: AC50

Chain of Signal transducer and activator of transcription 3 (Homo sapiens) (P40763 whole entry, looked up): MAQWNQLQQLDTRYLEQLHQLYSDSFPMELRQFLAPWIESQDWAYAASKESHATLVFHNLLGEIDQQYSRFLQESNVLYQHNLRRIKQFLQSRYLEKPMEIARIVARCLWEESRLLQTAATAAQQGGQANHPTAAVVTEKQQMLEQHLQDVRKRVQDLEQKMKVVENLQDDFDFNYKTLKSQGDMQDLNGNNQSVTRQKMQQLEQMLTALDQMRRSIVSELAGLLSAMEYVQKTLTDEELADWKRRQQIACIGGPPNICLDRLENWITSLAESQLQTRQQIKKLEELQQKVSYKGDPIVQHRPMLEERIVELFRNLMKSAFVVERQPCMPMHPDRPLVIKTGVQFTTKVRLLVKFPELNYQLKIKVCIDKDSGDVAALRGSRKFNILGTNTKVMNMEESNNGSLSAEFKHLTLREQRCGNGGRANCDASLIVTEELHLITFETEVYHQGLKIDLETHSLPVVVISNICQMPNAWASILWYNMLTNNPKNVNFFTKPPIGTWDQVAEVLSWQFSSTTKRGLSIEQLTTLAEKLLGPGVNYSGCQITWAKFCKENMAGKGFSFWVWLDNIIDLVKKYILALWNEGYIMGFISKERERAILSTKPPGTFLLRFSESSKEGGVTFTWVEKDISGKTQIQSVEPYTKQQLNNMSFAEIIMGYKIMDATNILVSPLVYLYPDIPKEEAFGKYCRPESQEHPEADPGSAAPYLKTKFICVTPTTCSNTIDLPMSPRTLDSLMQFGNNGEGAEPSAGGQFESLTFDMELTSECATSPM
Chain of Cellular tumor antigen p53 (Homo sapiens) (P04637 whole entry, looked up): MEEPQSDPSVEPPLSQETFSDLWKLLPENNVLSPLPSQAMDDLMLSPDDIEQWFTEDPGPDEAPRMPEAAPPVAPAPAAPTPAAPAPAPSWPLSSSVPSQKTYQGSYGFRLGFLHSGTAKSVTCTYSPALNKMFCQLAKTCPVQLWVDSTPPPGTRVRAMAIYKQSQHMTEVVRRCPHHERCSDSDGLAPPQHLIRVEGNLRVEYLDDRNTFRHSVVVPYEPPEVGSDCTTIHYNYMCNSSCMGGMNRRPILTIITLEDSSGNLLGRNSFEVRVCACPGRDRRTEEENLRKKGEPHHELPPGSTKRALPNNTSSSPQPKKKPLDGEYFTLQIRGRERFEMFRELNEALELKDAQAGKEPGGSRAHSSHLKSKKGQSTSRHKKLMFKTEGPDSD

CC(C)(C)c1cc(C(C)(C)C)c(O)c(C(C)(C)C)c1
active: [7] 17.9 µM
not listed: [9]
inactive: all other assays above

CCCCCCCCCCCCN1CCCC1=O
not listed: [9]
inactive: all other assays above

CC(C)(C)c1cccc(C(C)(C)C)c1O
not listed: [4] | [9]
inactive: all other assays above

OCCC(F)(F)C(F)(F)C(F)(F)C(F)(F)C(F)(F)C(F)(F)F
not listed: [4] | [9]
inactive: all other assays above

C#C[C@]1(O)CC[C@H]2[C@@H]3CCC4=CC(=O)CC[C@@H]4[C@H]3CC[C@@]21C
active: [7] 0.0729 µM
not listed: [4] | [9]
inactive: all other assays above

CC1=C(/C=C/C(C)=C/C=C/C(C)=C/C(=O)O)C(C)(C)CCC1
active: [1] 1.09 µM | [3] 11.5 µM
not listed: [4]
inactive: all other assays above

CC(C)(C)CC(C)(C)c1ccc(O)c(-n2nc3ccccc3n2)c1
active: [7] 77.9 µM
not listed: [4] | [9]
inactive: all other assays above

CCCOC(=O)c1ccc(O)cc1
active: [6] 0.779 µM
not listed: [4] | [9]
inactive: all other assays above

COCC(C)OCC(C)O (configuration not stated)
not listed: [4] | [9]
inactive: all other assays above

CCCCCCCCCCCCCCCS(=O)(=O)Oc1ccccc1
not listed: [4] | [9]
inactive: all other assays above

COc1ccc([N+](=O)[O-])cc1N
active: [7] 9.92 µM
not listed: [4] | [9]
inactive: all other assays above

CC(=O)NC1(c2cccc(F)c2)CCN(CC[C@@]2(c3ccc(Cl)c(Cl)c3)CN(c3ccccc3)C(=O)CO2)CC1
active: [3] 79.7 µM | [7] 20.5 µM
not listed: [4] | [9]
inactive: all other assays above

NC(=O)N(O)[C@@H]1C=C[C@H](Oc2cccc(Oc3ccc(F)cc3)c2)C1
active: [3] 86.1 µM | [5] 76.2 µM | [8] 50 µM
not listed: [4] | [9]
inactive: all other assays above

O=C(O)c1ccccc1C(c1ccc(O)cc1)c1ccc(O)cc1
not listed: [4] | [8] | [9]
inactive: all other assays above

CC(C)(C)c1ccc(O)c(C(C)(C)C)c1
active: [2] 9.92 µM | [6] 50 µM
not listed: [4] | [9]
inactive: all other assays above

Cc1cc(CCN2CCN(c3nsc4ccccc34)CC2)cc2c1NC(=O)CC2(C)C
active: [3] 77.5 µM | [7] 82 µM | [8] 80.4 µM
not listed: [4] | [9]
inactive: all other assays above

CCCCCCC(=O)O
not listed: [4] | [9]
inactive: all other assays above

Nc1cccc2c(N)cccc12
active: [3] 9.92 µM | [7] 10.9 µM
not listed: [4] | [9]
inactive: all other assays above

CC(C)CCCCCCOC(=O)CCCCC(=O)OCCCCCCC(C)C
not listed: [4] | [9]
inactive: all other assays above

CCCCCCCC(=O)O
not listed: [4] | [9]
inactive: all other assays above

N#C[C@@H]1CC(F)(F)CN1C(=O)CNC1CC2CCC(C1)N2c1ncccn1 (some centres not stated)
active: [2] 12.5 µM
not listed: [4] | [9]
inactive: all other assays above

c1ccc2cc3c(ccc4ccccc43)cc2c1
active: [2] 8.31 µM | [3] 8.09 µM | TIMP1, TIMP1 (gene 7076) 10.2 µM | [7] 5.27 µM
inactive: [1] | [5] | [6] | [8]

Cc1cc(C)c(O)c(C)c1
not listed: [4] | [9]
inactive: all other assays above

CCCCCCCCC(=O)O
not listed: [4]
inactive: all other assays above

CCC(=C(c1ccc(O)cc1)c1ccc(OCCN(C)C)cc1)c1ccccc1
not listed: [4] | [8] | [9]
inactive: all other assays above

CN1CCN(c2ccccc2/C=C2\SCCN(c3ccc(Cl)c(Cl)c3)C2=O)CC1
active: [5] 96.2 µM | [6] 95.5 µM
not listed: [4] | [9]
inactive: all other assays above

CC(=O)CC(C)(C)O
not listed: [4]
inactive: all other assays above

O=[N+]([O-])c1ccc(O)cc1
not listed: [4] | [9]
inactive: all other assays above

CCOC(=O)CC(O)(CC(=O)OCC)C(=O)OCC
not listed: [4] | [9]
inactive: all other assays above

COC(=O)CCCCC(=O)OC
not listed: [1] | [4]
inactive: all other assays above

CCCCC(CC)COC(=O)CCCCC(=O)OCc1ccccc1 (configuration not stated)
not listed: [4] | [9]
inactive: all other assays above

CCCOc1sc(C(=O)N2CCC(c3cc(CN)ccc3F)CC2)c(C)c1Br
not listed: [4] | [9]
inactive: all other assays above

CCCCC(CC)COC(=O)CCCCC(=O)OCC(CC)CCCC (configuration not stated)
not listed: [4] | [9]
inactive: all other assays above
